Laboratory results reported in PubChem BioAssay (NCI).
This is part of a sample that, as a whole, favours compounds with a hit. Of some 83,000 tested, about 20% had one in any assay.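 Step 1: grow cells in 96-well plates. Step 2: add test compound at a single concentration. Step 3: incubate 48 h. Step 4: record percent growth.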 A number with no mark means an inactive call. The source made the active and inactive calls.

System: SR leukemia
Assay: NCI-60 one-dose screen, 48 h (100 = growth as untreated, 0 = no growth, -100 = all killed)
Conditions: 10 µM unless noted
Method: Growth inhibition of the SR human tumor cell line is measured as a screen for anti-cancer activity. Cells are grown in 96 well plates and exposed to the test compound for 48 hours. Compounds are tested at a single concentration, which is 10^-5 M for most compounds. The reported endpoint is percent growth (GI% or GIPRCNT), where numbers from 0 - 100% represent growth inhibition, and numbers from -100% - 0 represent cell death. For example, a value of 40 represents 60% growth inhibition. A value of 0 means no net growth occurred over the course of the experiment. A value of -40 indicates 40% of cells at the beginning of the experiment died by the end of the experiment. A value of -100 means all cells are dead at the end of the experiment.
NCI-60 Human Tumor Cell Lines Screen was performed using the standard one-dose NCI protocol, which is described in more detail at https://dtp.cancer.gov/discovery_development/nci-60/default.htm.
Compounds with GIPRCNT values below 10 were considered active. Activity score was based on GIPRCNT using the following formula: […]
Score is 0 for GIPRCNT values of 100 or above, 50 for GIPRCNT values of 0, and 100 for GIPRCNT values of -100.

Row | Structure (SMILES) | growth
1 | N#Cc1ccccc1-c1ccc(CN2C(=O)S/C(=C\c3ccc(Br)cc3)C2=O)cc1 | 89.3%
2 | O=C(O)CC(C(=O)O)/C(=C\c1ccccc1)c1ccccc1 (stereo not given) | 105%
3 | COc1ccc2c(c1)c(-c1nc(-c3ccc4ccccc4c3)cs1)cn2C | 49.9%
4 | Clc1ccc(Nc2ncc(Cc3cccc(Cl)c3Cl)s2)cc1 | 102%
5 | CCOC(=O)CC[C@H](NC(=O)c1ccc(N(C)Cc2cnc3nc(N)nc(N)c3n2)c2ccccc12)C(=O)OCC | 31.8%
6 | O=C(c1ccc(Br)cc1)C(Br)C(c1ccc(Cl)cc1)C(c1ccccc1)[N+](=O)[O-] (stereo not given) | 103%
7 | CCOC(=O)c1c(C)nc2c(c1N)C(=O)C(=O)N2Cc1ccc(OC)cc1 | 31%
8 | Nc1nc(C(=O)N/N=C/c2ccc(F)cc2)nn1-c1ccc(S(N)(=O)=O)cc1 | 98.5%
9 | O=C(Nc1ccc(Oc2cccc(Cl)c2)c(Cl)c1)c1cccnn1 | 87%
10 | COc1cc(O)c2c(=O)c3c(CC=C(C)C)cc(OC)c(O)c3oc2c1 | 24.7%
11 | COc1cc(OC)c2c(=O)c3c(CC=C(C)C)cc(OC)c(O)c3oc2c1 | 53.2%
12 | Clc1cccc(C2Cc3cnccc3-c3[nH]c4ccncc4c32)c1 (stereo not given) | 36.5%
13 | COc1ccc(-c2cc(-c3cc(OC)ccc3OC)nc(SCC(C)=O)c2C#N)cc1 | 32.1%
14 | CCOC(=O)NCCCC(=O)NCCc1ccccc1 | 106%
15 | N#Cc1ccc(/C=C/c2cn(-c3ccccc3)nc2-c2cccc([N+](=O)[O-])c2)cc1 | 66.5%
16 | Cc1ccc(S(=O)(=O)N2CCCN(c3nc(-c4ccccc4)nc4nc(-c5ccccc5)oc34)CC2)cc1 | 92.2%
17 | COc1ccc(-c2cn(Cc3cc4ccccc4s3)nn2)cc1OCCN1CCCCC1 | 1.37% (active)
18 | CCOC(=O)c1nnn(-c2no[n+]([O-])c2-c2ccc(OC)cc2)c1COc1cccc2cccnc12 | 6.52% (active)
19 | Cc1cc(O)cc(-c2nn(C)cc2-c2cc(N3CCOCC3)nc(-c3cccnc3)n2)c1 | 15%
20 | CC(C)C1C2=C(NCCN1C(=O)c1ccncc1)C(C)(C)N(Cc1ccccc1)C2=O (stereo not given) | 89.4%

Row | Structure (SMILES) | growth
21 | O=c1cc(CNc2cc(F)cc(F)c2)c2ccc(I)cc2[nH]1 | -0.446% (active)
22 | CCN1C(=O)N(c2ccccc2)C2NC(=S)N(/N=C/C=C/c3ccccc3OC)C21 (stereo not given) | 17.4%
23 | C=C1C(=O)O[C@H]2[C@H]1CC/C(COC(=O)NCc1ccc(Cn3c(=O)sn(-c4ccccc4)c3=O)cc1)=C\CC[C@@]1(C)O[C@@H]21 | -4.67% (active)
24 | COc1ccc(-c2cc(-c3cn(-c4cccc(Cl)c4)nc3-c3ccc(OC)cc3)on2)cc1 | 68.4%
25 | C=C(C)[C@@H]1CC[C@]2(COC3CCCCO3)CC[C@]3(C)[C@H](CC[C@@H]4[C@@]5(C)C=C(C=O)C(=O)C(C)(C)[C@@H]5CC[C@]43C)[C@@H]12 (stereo not given in full) | -5.54% (active)
26 | O=[N+]([O-])c1ccccc1Sc1ccccc1[N+](=O)[O-] | 104%
27 | CC(=O)c1ccc(-n2cc(CN3CCN(c4cc5c(cc4F)c(=O)c(C(=O)O)cn5C4CC4)CC3)nn2)cc1 | 99.6%
28 | COc1cc2ncnc(Nc3ccc(F)c(Cl)c3)c2cc1OCC(=O)N1CCOCC1 | 89.3%
29 | C=C1C(=O)O[C@@H]2C3C(=C(C)CC[C@@H]12)CC1O[C@]13C (stereo not given in full) | 38.4% [6.75 µM]
30 | Cc1c(O)cc(-c2cnc(N/N=C/c3ccccc3)s2)c(O)c1C | 95.3%
31 | COC(=O)c1nc(-c2ccccc2)oc1S(=O)(=O)N1CCCC(C)C1 (stereo not given) | 0.921% (active)
32 | CCN(CC)CCN1C(=O)c2c(c3c4ccccc4[nH]c3c3ccc4ccccc4c23)C1=O | -22.5% (active)
33 | O=C(/C=C/C12c3ccccc3C(c3ccccc31)C1C(=O)NC(=O)C12)c1ccc(I)cc1 (stereo not given) | 25.2%
34 | CN(C)c1ccc([C@@H](C(=O)Nc2cccc([N+](=O)[O-])c2)N(C(=O)c2cc3ccccc3[nH]2)c2cccc([N+](=O)[O-])c2)cc1 | 97%
35 | Nc1c(Cl)cc(/C=C2\C=Cc3ccccc32)cc1Cl | 93.9%
36 | COc1ccc(CNc2ccc3nc(NC(=O)CN4CCCCCC4)sc3c2)cc1 | 93.5%
37 | Oc1nc(NCc2ccccc2)sc1/C=C1\C=Nc2ncccc21 | 2.17% (active)
38 | COc1nc(/C=C\Nc2ccc3c(c2)OCCOCCOCCOCCO3)nc(OC)n1 | 119%
39 | COc1ccc(C(=O)Nc2ncc(Cc3ccc(Cl)cc3)s2)cc1 | 5.82% (active)
40 | Cc1cccc(-c2nc(C(C)C)sc2-c2ccnc(NCCCNS(=O)(=O)c3ccc(Cl)cc3)c2)c1 | 54.6%
